{"source": "PubChem BioAssay (Tox21)", "note": "Records with an inconclusive call do not appear. A number with no mark means an inactive call. Calls of active or inactive are those of the source. Calls follow the shape of the full dose curve. % is scaled to controls: 0 for no effect and ±100 for the full control effect; potency is read from the fitted curve at half-maximal effect.", "data": [{"test": "p53 small molecule agonists, cell-based qHTS assay with rat liver microsomes: qHTS cell viability counter screen (AID 1963580); also: nearly all actives have a fitted effect of over 45% in size", "settings": "p53RE-bla HCT-116 + rat microsomes, ATP viability, 16 h; series mostly up to 66 µM; activity change, negative = cytotoxicity: at the top concentration", "description": "National Center for Advancing Translational Sciences [NCATS]\nDivision of Preclinical Innovation [DPI]\nU.S. Environmental Protection Agency [EPA]\nNational Institutes of Environmental Health Sciences [NIEHS]\nNational Toxicology Program [NTP]\nU.S. Food and Drug Administration [FDA]\np53, a tumor suppressor protein, is activated following cellular insult, including DNA damage and other cellular stresses. The activation of p53 regulates cell fate by inducing DNA repair, cell cycle arrest, apoptosis, or cellular senescence. The activation of p53, therefore, is a good indicator of DNA damage and other cellular stresses. The CellSensor p53RE-bla HCT-116 cell line contains a stably integrated beta-lactamase reporter gene under control of the p53 response elements. The activation of the reporter gene under culture conditions can be detected by fluorescence intensity. This cell line was used to screen the Tox21 10K compound library in the condition of presence of rat liver microsomes and to identify agonists that activate the p53 signaling pathway after in vitro metabolic activation (Ooka et al., Archive of Toxicology 96:1975-1987, 2022). The cytotoxicity of the Tox21 compound library against the p53 RE-bla HCT-116 cell line was tested in parallel by measuring the intra cellular ATP content in the same wells.\nTox21 Assay Protocol Summary:\nThe p53RE-bla cells were dispensed at 4,000cells/3ul/well in 1536-well black-clear bottom plates. After the assay plates were incubated at 37 C, 5% CO2 incubator for 5 hours, 23 nL of compounds dissolved in DMSO, positive controls or DMSO only was transferred to the assay plate. Following compound addition, 3 uL of rat liver microsomes (Molecular Toxicology, Boone, NC) at final concentration of 0.5 mg/mL and 1uL of B-Nicotinamide adenine dinucleotide 2'-phosphate (NADPH) at final concentration of 0.5 mg/mL were transferred to the assay plate. The plates were incubated at 37 C for 16 hours. 1 uL of LiveBLAzer detection mixture was added to each well and the plates were incubated at room temperature in the dark for 2 h. Fluorescence intensity at 460 and 530 nm emission and 405 nm excitation were measured by an Envision plate reader. For cell viability readout that measures cytotoxicity, 4 ul/well of CellTiter-Glo reagent was added into the assay plates using a Flying Reagent Dispenser. After 30 min incubation at room temperature, the luminescence intensity in the plates was measured using a ViewLux plate reader.", "values": [{"smiles": "CC(CC(C#N)(c1ccccc1)c1ccccc1)N(C)C", "note": "(stereo not given)", "activity change, negative = cytotoxicity": "-2.52%"}, {"smiles": "O=C1NC(=O)C(=O)C(=O)N1", "activity change, negative = cytotoxicity": "-0.397%"}, {"smiles": "Nc1ccc2c(c1)Cc1ccccc1-2", "activity change, negative = cytotoxicity": "-3.65%"}, {"smiles": "CC(O)CCl", "note": "(stereo not given)", "activity change, negative = cytotoxicity": "0.566%"}, {"smiles": "C=CCN1CC[C@]23c4c5ccc(O)c4O[C@H]2C(=O)CC[C@@]3(O)[C@H]1C5", "activity change, negative = cytotoxicity": "0.787% [at 30.3 µM]"}, {"smiles": "CC(C)CC#N", "activity change, negative = cytotoxicity": "0.343%"}, {"smiles": "CCC(C)Br", "note": "(stereo not given)", "activity change, negative = cytotoxicity": "3.65%"}, {"smiles": "CN[C@@H](C)[C@H](O)c1ccccc1", "activity change, negative = cytotoxicity": "0.302% [at 30.3 µM]"}, {"smiles": "CCCOC(=O)Cc1ccc(OCC(=O)N(CC)CC)c(OC)c1", "activity change, negative = cytotoxicity": "0.711% [at 30.3 µM]"}, {"smiles": "[Hg+2].[I-].[I-]", "Potency": "12.9 µM (active)"}, {"smiles": "c1ccccc1", "activity change, negative = cytotoxicity": "-3.15%"}, {"smiles": "CC(c1ccc(O)cc1)(c1ccc(O)cc1)c1ccc(O)cc1", "activity change, negative = cytotoxicity": "-0.204%"}, {"smiles": "NCC1(CC(=O)O)CCCCC1", "activity change, negative = cytotoxicity": "-0.497% [at 30.3 µM]"}, {"smiles": "Cc1ccc(-c2c(Cl)nc(C#N)n2S(=O)(=O)N(C)C)cc1", "activity change, negative = cytotoxicity": "-8.49%"}, {"smiles": "CC[N+]1(C)CCCC(OC(=O)C(O)(c2ccccc2)c2ccccc2)C1", "note": "(stereo not given)", "activity change, negative = cytotoxicity": "-10.4% [at 30.3 µM]"}, {"smiles": "O=C(Nc1ccc(F)cc1F)c1cccnc1Oc1cccc(C(F)(F)F)c1", "activity change, negative = cytotoxicity": "-1.84%"}, {"smiles": "c1ccc2c(c1)Sc1ccccc1N2CC1CN2CCC1CC2", "note": "(stereo not given)", "activity change, negative = cytotoxicity": "0.935% [at 30.3 µM]"}, {"smiles": "CCOC1Oc2ccc(OS(C)(=O)=O)cc2C1(C)C", "note": "(stereo not given)", "activity change, negative = cytotoxicity": "4.1%"}, {"smiles": "O=C(NC(=O)c1c(F)cccc1F)Nc1cc(Cl)c(Oc2ncc(C(F)(F)F)cc2Cl)c(Cl)c1", "activity change, negative = cytotoxicity": "11%"}, {"smiles": "[CH3][Hg][Cl]", "activity change, negative = cytotoxicity": "25.6%"}, {"smiles": "N#Cc1c(Cl)cccc1Cl", "activity change, negative = cytotoxicity": "-1.93%"}, {"smiles": "Cc1cc(C)c(C(=O)P(=O)(C(=O)c2c(C)cc(C)cc2C)c2ccccc2)c(C)c1", "activity change, negative = cytotoxicity": "-2.33%"}, {"smiles": "CCCN(CCCl)c1c([N+](=O)[O-])cc(C(F)(F)F)cc1[N+](=O)[O-]", "activity change, negative = cytotoxicity": "-0.955%"}, {"smiles": "NCCc1cc(O)c(O)cc1O", "activity change, negative = cytotoxicity": "-5.31% [at 30.3 µM]"}, {"smiles": "O=[N+]([O-])C(Br)Br", "activity change, negative = cytotoxicity": "-12.6%"}, {"smiles": "CC(=O)[O-].CC(=O)[O-].[Co+2]", "activity change, negative = cytotoxicity": "0.263%"}, {"smiles": "C[N+]1(CCC(C(N)=O)(c2ccccc2)c2ccccc2)CCCCC1", "activity change, negative = cytotoxicity": "2.77% [at 30.3 µM]"}, {"smiles": "O=C(Cc1ccccc1)OCc1ccccc1", "activity change, negative = cytotoxicity": "4.44%"}, {"smiles": "CC(CCc1ccccc1)NC(C)C(O)c1ccc(O)cc1", "note": "(stereo not given)", "activity change, negative = cytotoxicity": "1.78% [at 30.3 µM]"}, {"smiles": "CCCN(CC)CC1COC2(CCC(C(C)(C)C)CC2)O1", "note": "(stereo not given)", "activity change, negative = cytotoxicity": "-1.31%"}, {"smiles": "O=[N+]([O-])c1ccc(CCl)cc1", "activity change, negative = cytotoxicity": "-0.565%"}, {"smiles": "CC(O)C#N", "note": "(stereo not given)", "activity change, negative = cytotoxicity": "0.266%"}, {"smiles": "CCCCCCCCBr", "activity change, negative = cytotoxicity": "10.9%"}, {"smiles": "c1ccc2nc(N3CCNCC3)ccc2c1", "activity change, negative = cytotoxicity": "-2.33% [at 30.3 µM]"}, {"smiles": "CNP(=O)(OC)Oc1ccc(C(C)(C)C)cc1Cl", "note": "(stereo not given)", "activity change, negative = cytotoxicity": "-17.6%"}, {"smiles": "O=C(CCCCl)c1ccc(F)cc1", "activity change, negative = cytotoxicity": "1.09% [at 30.3 µM]"}, {"smiles": "CCOC(=O)C1(c2ccccc2)CCN(CCc2ccc(N)cc2)CC1", "activity change, negative = cytotoxicity": "-6.26% [at 30.3 µM]"}, {"smiles": "CN1CCC(O)(c2ccc(F)cc2)C(C(=O)c2ccc(F)cc2)C1", "note": "(stereo not given)", "activity change, negative = cytotoxicity": "-6.91% [at 30.3 µM]"}, {"smiles": "CCOP(=S)(OCC)SC(CCl)N1C(=O)c2ccccc2C1=O", "note": "(stereo not given)", "activity change, negative = cytotoxicity": "8.71%"}, {"smiles": "NNC(=O)c1cccnc1", "activity change, negative = cytotoxicity": "1.38%"}]}]}
